RORgamma inh = inhibitors of mouse ROR gamma transcriptional activity. P51450. Drosophila S2 Gal4-RORgamma UAS-luciferase reporter, 20 h. Potency, µM (top dose mostly 53.6 µM), actives largely listed as inhibitors. 310,000 compounds, 5.4% hits. AID 2551; further: nearly all actives have a fitted effect of over 60% in size
Target sequence (P51450 whole entry, looked up, the tested form may be a part): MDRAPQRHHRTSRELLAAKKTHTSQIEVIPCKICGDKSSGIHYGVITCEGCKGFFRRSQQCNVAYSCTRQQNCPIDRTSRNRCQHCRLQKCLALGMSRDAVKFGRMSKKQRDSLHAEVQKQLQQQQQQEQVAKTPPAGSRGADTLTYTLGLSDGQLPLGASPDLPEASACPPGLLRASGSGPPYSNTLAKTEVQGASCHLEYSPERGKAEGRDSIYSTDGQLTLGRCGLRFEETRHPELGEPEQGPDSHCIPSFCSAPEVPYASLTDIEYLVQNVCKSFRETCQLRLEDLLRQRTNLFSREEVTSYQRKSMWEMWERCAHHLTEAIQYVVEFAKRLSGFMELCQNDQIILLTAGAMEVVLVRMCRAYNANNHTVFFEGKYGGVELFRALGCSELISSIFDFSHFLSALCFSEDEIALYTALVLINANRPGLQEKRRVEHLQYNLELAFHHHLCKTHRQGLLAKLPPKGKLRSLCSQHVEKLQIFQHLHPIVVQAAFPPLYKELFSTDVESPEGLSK
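Luminescence from a UAS-regulated Photinus luciferase reporter in stably transfected Drosophila Schneider cells is measured; decreased signal marks ROR gamma inhibition. Fusion expression is induced by 700 uM copper sulfate for 20 hr.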
IL1B secr inh = inhibitors of inflammasome signaling (IL-1 beta secretion); THP-1 LPS/ATP IL-1B secretion, AlphaLISA, 16 h; stronger effect = lower value; activity change, % at 57.5 µM; 360,000 compounds, 4.7% hits; AID 743279; in the data active means activity change below about -50%; inconclusive means mostly about -30% to -49%
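Secreted IL-1B measured by AlphaLISA bead assay after 16 h compound exposure of THP-1 cells; compounds (final up to 57.5 uM) added 1 h before LPS (250 ng/mL) and ATP (1.25 mM) stimulation; lower signal means less secretion.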
TDP1 cell CPT = growth inhibition of DT40 Tdp1-/-;hTDP1 cells with camptothecin (screen for TDP1 inhibitors) | chicken DT40 Tdp1-/-;hTDP1 cells + 20 nM CPT, ATP luminescence, 48 h | 420,000 compounds, 12% hits | Potency, µM (series often up to 46.2 µM), actives largely listed as inhibitors; further: nearly all actives have a fitted effect of over 55% in size
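Chicken DT40 Tdp1-/- cells stably complemented with human TDP1 were seeded at 400 cells/well in medium containing 20 nM camptothecin, exposed to pin-transferred compounds, and grown at 37 °C for at least 48 hr. Viability was read as ATP luminescence.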
Gal4-VP16 FLuc = counter-screen for ROR gamma inhibitors: Gal4-VP16 reporter; Drosophila S2 Gal4-VP16 UAS-luciferase, luminescence, 20 h; Potency, µM (doses to about 53.6 µM), usual class: inhibitors; 310,000 compounds, 3.5% hits; AID 2546;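 further: Gal4-VP16 expression switched on by copper sulfate through the metallothionein promoter; nearly all actives have a fitted effect of over 50% in size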
DT40 TDP1 no CPT = qHTS for Inhibitors of human tyrosyl-DNA phosphodiesterase 1 (TDP1): qHTS in cells in absence of CPT; Potency, µM (highest dose often 46.2 µM), hits mostly inhibitors; 420,000 compounds, 15% hits; AID 686978, 2013; DT40 Tdp1-/- hTDP1 cells, no CPT, ATP luminescence, 48 h; further: nearly all actives have a fitted effect of over 55% in size
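A cellular qHTS used chicken DT40 cells lacking endogenous Tdp1 but carrying stably transfected human TDP1. Compounds were applied without camptothecin, and cell growth kinetics were judged by ATP-dependent luminescence after ≥48 hr.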
ELG1 repair inh = blocks ELG1-dependent DNA repair in HEK293T cells | Potency, µM (top dose mostly 46.1 µM), usual class: inhibitors | AID 504467 | 330,000 compounds, 2.3% hits | HEK293T ELG1-luciferase reporter, luminescence, 16 h; DNA damage induced by 5-fluorouridine; further: nearly all actives have a fitted effect of over 55% in size
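HEK293T cells expressing luciferase-tagged ELG1 (2,000/well) received 5-Fluorouridine plus compound or DMSO for 16 hr at 37 °C. Luciferase was read by ONE-Glo luminescence after 30 min at room temperature.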
Numbers stand for hits; n = inactive; u = inconclusive; x = no result shown; [ ] = dose if it differs, or a comment. In the library only some 21% were active in any assay of this set; here they are far more common. Unless noted, the call rests on the fitted dose curve; in most records, active means well fitted curve in the direction sought with a large enough effect; inconclusive means small, poorly fitted or top-dose-only effect, or another doubt; inactive means no such curve, though single readings can be large; an effect the other way counts as inactive or inconclusive.

SMILES	RORgamma inh	IL1B secr inh	TDP1 cell CPT	Gal4-VP16 FLuc	DT40 TDP1 no CPT	ELG1 repair inh
C/C(=N\Nc1cccc([N+](=O)[O-])c1)c1cc(F)ccc1O	n	n	u	n	13µM	u
O=C(CCCCn1c(=O)c2ccccc2n(Cc2ccc(Cl)cc2)c1=O)NCc1ccccc1Cl	x	x	14.6µM	x	16.4µM	x
O=P(Cc1cccc2ccccc12)(c1ccccc1)c1ccccc1	x	n	u	x	21µM	x
O/N=C/c1cn(-c2ccccc2)nc1-c1ccc2c(c1)OCCO2	n	-88.4	n	n	n	u
COc1cc(NC(=O)c2ccccc2)c(OC)cc1NC(=O)CN1CCOCC1	n	u	n	n	u	u
Cc1cccc(C(c2sc3nc(-c4ccco4)nn3c2O)N2CCN(c3ccccc3F)CC2)c1 (stereo unspecified)	x	x	n	x	n	x
C[C@H]1NCc2cc(-c3ccc4c(=O)c(C(=O)O)cn(C5CC5)c4c3OC(F)F)ccc21	x	x	n	x	n	x
Cc1cccc(C(=O)Nc2cccc(C(=O)OCc3cc(=O)n4ccsc4n3)c2)c1	x	x	n	x	n	x
CCOC(=O)/C(C#N)=C/c1c(N2CCN(Cc3ccc4c(c3)OCO4)CC2)nc2c(C)cccn2c1=O	n	n	u	n	u	n
Cc1ccc(CS(=O)Cc2ccc(C(=O)NCc3cccs3)o2)cc1 (stereo unspecified)	n	n	n	n	n	n
COc1ccc2nc3oc(C(=O)NCCCOC(C)C)cc3cc2c1	n	u	n	n	n	n
O=C(CN1CCN(CC(=O)c2ccccc2)CC1)c1ccccc1	x	n	u	x	n	x
CCS(=O)(=O)N1CCc2cc(C(=O)Nc3ccc(C)c(Cl)c3)ccc21	x	x	18µM	x	13µM	x
O=C(N/N=C/C(Br)=C/c1ccccc1)c1ccc([N+](=O)[O-])cc1	12.6µM	u	4.11µM	n	4.11µM	n
CC(C)c1nc2oc3c(NCC4CCCO4)ncnc3c2c2c1CCC2 (stereo unspecified)	n	n	26µM	n	16µM	16µM
O=C(Nc1ccc(N2CCN(C(=O)c3cccs3)CC2)c(Cl)c1)c1ccco1	u	u	u	n	14.6µM	20.6µM
COc1ccc(CCNC(=O)C2CC3Cn4c(nc5ccccc54)C3N2Cc2ccccc2)cc1 (stereo unspecified)	x	n	u	x	18.4µM	x
Cn1c(OCc2cccnc2)nc2c1c(=O)n(Cc1ccc(Br)cc1)c(=O)n2C	3.5µM	-53	u	u	u	16µM
Clc1ccc(Cn2ncc3c(NCc4ccccc4)ncnc32)cc1	u	n	4.6µM	n	4.1µM	u
CCOc1ccc(-c2ccc(CO)o2)cc1N	x	x	n	x	n	x
Cc1nn(-c2ccccc2)c(N)c1N=Nc1cccc(S(=O)(=O)N2CCOCC2)c1	n	-56	u	n	16µM	n
COc1ccc(C(=O)/C=C/Nc2cccc(O)c2)cc1	10µM	n	n	2µM	n	u
COC1CC(=O)C2OC(c3ccccc3)OCC2O1 (stereo unspecified)	x	n	n	x	n	x
OC(c1ccccc1)c1ncc(-c2cccc(C(F)(F)F)c2)[nH]1 (stereo unspecified)	x	n	u	x	u	x
O=C(Nc1cccc(C(F)(F)F)c1)c1ccc2sc([C@@H]3O[C@H](CO)[C@H](O)[C@H](O)[C@H]3O)nc2c1	x	n	n	x	n	x
SMILES	RORgamma inh	IL1B secr inh	TDP1 cell CPT	Gal4-VP16 FLuc	DT40 TDP1 no CPT	ELG1 repair inh
Cc1cc(Cl)ccc1OCC(=O)NCCOc1nc(N2CCOCC2)nc(N2CCOCC2)n1	n	n	u	n	21µM	10µM
COc1ccc(NC(=O)CN2C(=O)c3ccccc3S2(=O)=O)cc1S(=O)(=O)N1CCOCC1	x	n	n	x	n	n
O=S(=O)(c1ccc(OCC(O)CNC23CC4CC(CC(C4)C2)C3)c(Cl)c1)N1CCOCC1 (stereo unspecified)	u	-78	u	n	16µM	n
OC(COc1ccc(OCC(O)CN2CCCCCC2)cc1)CN1CCCCCC1 (stereo unspecified)	n	u	n	n	u	n
Cc1ccc(SC2=C(N(C)C)C(=O)c3ccccc3C2=O)cc1	x	-63.9	4.61µM	x	5.17µM	x
CC1(C)Oc2ccccc2OC1(O)c1ccc2ccccc2n1 (stereo unspecified)	n	n	u	n	18µM	n
COc1ccc(N=C2SC(CC(=O)Nc3ccccc3)C(=O)N2CCN2CCOCC2)cc1 (stereo unspecified)	n	n	n	n	n	n
COCOc1c2c(c(OCOC)c3c(OCOC)cccc13)/C(=N/N[S+](=O)([O-])c1ccc(C)cc1)C1=C2CCCC1	n	x	x	n	x	x
CC(NC(=O)Cc1ccccc1)C(c1ccccc1)N1CCOCC1 (stereo unspecified)	n	-64	n	n	n	n
CN1CCN(c2cc(-c3ccc4ccccc4c3)nc3ccnn23)CC1	x	n	23µM	x	u	x
COc1ccccc1C1CN(CCNC(=O)c2sccc2Cl)Cc2ccccc2O1 (stereo unspecified)	x	x	n[9.04 µM]	x	n	x
Cc1ccc2nc3c(cc(C(=O)NCc4ccco4)c(=N)n3Cc3ccco3)c(=O)n2c1	n	n	u	n	21µM	u
COc1ccc(CCNC(=O)C2CCN(Cc3nc(-c4ccccc4F)oc3C)CC2)cc1OC	n	n	n	n	n	n
O=C1c2ccccc2NC(c2ccc(OCc3ccccc3)c(OCc3ccccc3)c2)N1Cc1ccco1 (stereo unspecified)	x	x	11µM	x	13µM	x
CCOCCCn1c(=S)[nH]c2cc(C(=O)N3CCN(C)CC3)ccc2c1=O	n	n	n	n	n	n
O=S(=O)(CCNC1CC1)NC1CCCCC1	x	n	n	x	n	x
CN(C)S(=O)(=O)N1CCN(CC(O)COc2ccc(-c3ccccc3)cc2)CC1 (stereo unspecified)	n[1.91 µM]	u	20.6µM	n	11.6µM	20.6µM
CCOC(=O)N1CCN(C(=O)COc2cccc3c2CCN(Cc2ccccc2F)C3=O)CC1	u	n	20.6µM	n	14.6µM	u
Cc1cccc(C(=O)NNC(=O)c2c(-c3ccccc3Cl)noc2C)c1O	10µM	n	u	n	29µM	n
Cc1ccc(S(=O)(=O)N2CCC(=O)N(C(COC(=O)Nc3ccccc3)Cc3ccccc3)CC2)cc1 (stereo unspecified)	n	n	21µM	n	u	n
Cc1nc2cc(NS(=O)(=O)c3cccc4cccnc34)ccc2s1	n[1.91 µM]	n	16µM	n	9.2µM	u
COc1ccc(C(=O)NCC(c2ccco2)N2CCc3ccccc3C2)c(OC)c1 (stereo unspecified)	x	n	23µM	x	8.2µM	x
CC(C)Cn1c(=O)c2ccccc2n2c(CCC(=O)Nc3cccc(Cl)c3)nnc12	x	x	u	x	16.4µM	x

Screens deposited in PubChem by National Center for Advancing Translational Sciences (NCATS).
